Data: the supplement of paper PMC8728848
About 410 targets per protein were measured; listed, in parts, are those with the strongest signals and a random draw of the rest.

Key:
Assay in all cases: glycan array binding signal (z-score within array); higher = stronger binding
Conditions in all cases: glycan notation: IUPAC condensed, linker removed
[1] = target: Fuc(a1-2)Gal(b1-3)GalNAc(b1-4)[Neu5Ac(a2-3)]Gal(b1-4)Glc
Procedure, shortened: (§1)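 Columns mapping to the same glycan were averaged after glycan names were converted to IUPAC-condensed notation. The data come from 3228 arrays in the Consortium for Functional Glycomics database, limited to those with an available protein sequence. Binding is reported as a within-array Z-score averaged across arrays of one protein sequence and across linkers.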

[2] = target: Fuc(a1-2)Gal(b1-4)[Fuc(a1-3)]GlcNAc(b1-3)GalNAc
Procedure, shortened: as §1

[3] = target: Fuc(a1-2)[GalNAc(a1-3)]Gal(b1-4)[Fuc(a1-3)]GlcNAc(b1-3)GalNAc
Procedure, shortened: as §1

[4] = target: Fuc(a1-3)[Gal(b1-4)]GlcNAc(b1-2)Man(a1-3)[Fuc(a1-3)[Gal(b1-4)]GlcNAc(b1-2)Man(a1-6)]Man(b1-4)GlcNAc(b1-4)GlcNAc
Procedure, shortened: as §1

[5] = target: Fuc(a1-3)[Gal(b1-4)]GlcNAc(b1-2)Man(a1-3)[Fuc(a1-3)[Gal(b1-4)]GlcNAc(b1-2)Man(a1-6)]Man(b1-4)GlcNAc(b1-4)[Fuc(a1-6)]GlcNAc
Procedure, shortened: as §1

Gal(a1-3)Gal(b1-3)GlcNAc = target: Gal(a1-3)Gal(b1-3)GlcNAc
Procedure, shortened: as §1

[6] = target: Gal(a1-4)Gal(b1-4)GlcNAc(b1-3)Gal(b1-4)Glc
Procedure, shortened: as §1

[7] = target: Gal(b1-3)GlcNAc(b1-3)Gal(b1-4)GlcNAc(b1-6)[Gal(b1-3)GlcNAc(b1-3)]Gal(b1-4)Glc
Procedure, shortened: as §1

[8] = target: Gal(b1-3)[Fuc(a1-4)]GlcNAc(b1-2)Man(a1-3)[Gal(b1-3)[Fuc(a1-4)]GlcNAc(b1-2)Man(a1-6)]Man(b1-4)GlcNAc(b1-4)[Fuc(a1-6)]GlcNAc
Procedure, shortened: as §1

[9] = target: Gal(b1-4)GlcNAc(b1-2)Man(a1-3)Man(b1-4)GlcNAc(b1-4)GlcNAc
Procedure, shortened: as §1

[10] = target: Gal(b1-4)GlcNAc(b1-2)Man(a1-3)[Gal(b1-4)GlcNAc(b1-2)Man(a1-6)]Man(b1-4)GlcNAc(b1-4)GlcNAc
Procedure, shortened: as §1

[11] = target: Gal(b1-4)GlcNAc(b1-2)Man(a1-6)Man(b1-4)GlcNAc(b1-4)GlcNAc
Procedure, shortened: as §1

[12] = target: Gal(b1-4)GlcNAc(b1-2)[Gal(b1-4)GlcNAc(b1-6)]Man(a1-6)[GlcNAc(b1-4)][Gal(b1-4)GlcNAc(b1-2)Man(a1-3)]Man(b1-4)GlcNAc(b1-4)GlcNAc
Procedure, shortened: as §1

Gal3S(b1-4)GlcNAc6S = target: Gal3S(b1-4)GlcNAc6S
Procedure, shortened: as §1

Gal3S6S(b1-4)GlcNAc = target: Gal3S6S(b1-4)GlcNAc
Procedure, shortened: as §1

Gal6S(b1-3)GlcNAc = target: Gal6S(b1-3)GlcNAc
Procedure, shortened: as §1

GalNAc(b1-3)GalNAc = target: GalNAc(b1-3)GalNAc
Procedure, shortened: as §1

[13] = target: Glc(a1-4)Glc(a1-4)Glc(a1-4)Glc
Procedure, shortened: as §1

[14] = target: GlcNAc(a1-4)Gal(b1-4)GalNAc
Procedure, shortened: as §1

[15] = target: GlcNAc(a1-4)Gal(b1-4)GlcNAc(b1-3)Gal(b1-4)GlcNAc
Procedure, shortened: as §1

[16] = target: GlcNAc(b1-3)Gal(b1-3)GalNAc
Procedure, shortened: as §1

[17] = target: GlcNAc(b1-3)Gal(b1-4)GlcNAc(b1-3)Gal(b1-4)GlcNAc
Procedure, shortened: as §1

GlcNAc(b1-3)Man = target: GlcNAc(b1-3)Man
Procedure, shortened: as §1

Kdn(a2-3)Gal(b1-3)GlcNAc = target: Kdn(a2-3)Gal(b1-3)GlcNAc
Procedure, shortened: as §1

[18] = target: Man(a1-2)Man(a1-3)[Man(a1-2)Man(a1-6)]Man(a1-6)[Man(a1-2)Man(a1-2)Man(a1-3)]Man(b1-4)GlcNAc(b1-4)GlcNAc
Procedure, shortened: as §1

[19] = target: Neu5Ac(a2-3)Gal(b1-4)GlcNAc(b1-3)Gal
Procedure, shortened: as §1

[20] = target: Neu5Ac(a2-3)Gal(b1-4)GlcNAc(b1-3)Gal(b1-4)[Fuc(a1-3)]GlcNAc
Procedure, shortened: as §1

[21] = target: Neu5Ac(a2-3)Gal(b1-4)[Fuc(a1-3)]GlcNAc(b1-3)Gal(b1-4)GlcNAc
Procedure, shortened: as §1

[22] = target: Neu5Ac(a2-3)Gal(b1-4)[Fuc(a1-3)]GlcNAc(b1-3)Gal(b1-4)[Fuc(a1-3)]GlcNAc(b1-3)Gal(b1-4)[Fuc(a1-3)]GlcNAc
Procedure, shortened: as §1

[23] = target: Neu5Ac(a2-3)Gal(b1-4)[Fuc(a1-3)]GlcNAc(b1-3)GalNAc
Procedure, shortened: as §1

[24] = target: Neu5Ac(a2-3)Gal(b1-4)[Fuc(a1-3)]GlcNAc(b1-6)[Gal(b1-3)]GalNAc
Procedure, shortened: as §1

[25] = target: Neu5Ac(a2-3)Gal6S(b1-4)[Fuc(a1-3)]GlcNAc
Procedure, shortened: as §1

[26] = target: Neu5Ac(a2-3)[GalNAc(b1-4)]Gal(b1-4)GlcNAc(b1-3)GalNAc
Procedure, shortened: as §1

Neu5Ac(a2-6)Gal(b1-4)Glc = target: Neu5Ac(a2-6)Gal(b1-4)Glc
Procedure, shortened: as §1

[27] = target: Neu5Ac(a2-6)Gal(b1-4)GlcNAc(b1-2)Man(a1-3)[GlcNAc(b1-2)Man(b1-4)GlcNAc(b1-2)Man(a1-6)]Man(b1-4)GlcNAc(b1-4)GlcNAc
Procedure, shortened: as §1

[28] = target: Neu5Ac(a2-6)Gal(b1-4)GlcNAc(b1-2)Man(a1-6)Man(b1-4)GlcNAc(b1-4)GlcNAc
Procedure, shortened: as §1

Neu5Ac(a2-6)GalNAc = target: Neu5Ac(a2-6)GalNAc
Procedure, shortened: as §1

[29] = target: Neu5Ac(a2-6)GlcNAc(b1-4)GlcNAc(b1-4)GlcNAc
Procedure, shortened: as §1

[30] = target: Neu5Gc(a2-3)Gal(b1-3)GlcNAc
Procedure, shortened: as §1

B1: Layilin (Mus musculus), Q8C351 (protein)
chain: MQPGAALQAMLLAVLLAKPRDSKGRLLSASDLDPRGGQLVCRGGTRRPCYKVIYFHDAFQRLNFEEAKETCMEDGGQLVSIETEDEQRLIEKFIENLLASDGDFWIGLKRLEEKQSNNTACQDLYAWTDGSTSQFRNWYVDEPSCGSEVCVVMYHQPSAPPGIGGSYMFQWNDDRCNMKNNFICKYHDDKPSTTPSIWPGGEATEPATPLLPEETQKEDTKETFKERREAALNLAYILIPSIPLFLLLVVTSAVCWVWICRRKREQTDPSTKEQHTIWPTPRQENSPNLDVYNVIRKQSEADLAEPRPDLKNISFRVCSGEAMPDDMSCDYENIAVNPSESGFVTLASMESGFVTNDIYEFSPDRMGRSKESGWVENEIYY
[1]
  glycan array binding signal (z-score): -0.101
[2]
  glycan array binding signal (z-score): 4.74
[3]
  glycan array binding signal (z-score): 2.16
[4]
  glycan array binding signal (z-score): -0.753
[5]
  glycan array binding signal (z-score): 1.43
Gal(a1-3)Gal(b1-3)GlcNAc
  glycan array binding signal (z-score): -0.17
[6]
  glycan array binding signal (z-score): 3.88
[7]
  glycan array binding signal (z-score): -0.423
[8]
  glycan array binding signal (z-score): 7.71
[9]
  glycan array binding signal (z-score): -0.41
[10]
  glycan array binding signal (z-score): -0.504
[11]
  glycan array binding signal (z-score): -0.753
[12]
  glycan array binding signal (z-score): -0.619
Gal3S(b1-4)GlcNAc6S
  glycan array binding signal (z-score): -0.103
Gal3S6S(b1-4)GlcNAc
  glycan array binding signal (z-score): -0.561
Gal6S(b1-3)GlcNAc
  glycan array binding signal (z-score): -0.243
GalNAc(b1-3)GalNAc
  glycan array binding signal (z-score): -0.932
[13]
  glycan array binding signal (z-score): -0.492
[14]
  glycan array binding signal (z-score): -1.4
[15]
  glycan array binding signal (z-score): 5.27
[16]
  glycan array binding signal (z-score): 3.53
[17]
  glycan array binding signal (z-score): 3.11
GlcNAc(b1-3)Man
  glycan array binding signal (z-score): 0.015
Kdn(a2-3)Gal(b1-3)GlcNAc
  glycan array binding signal (z-score): -0.719
[18]
  glycan array binding signal (z-score): 0.181
[19]
  glycan array binding signal (z-score): 0.955
[20]
  glycan array binding signal (z-score): 0.119
[21]
  glycan array binding signal (z-score): -0.212
[22]
  glycan array binding signal (z-score): 2.92
[23]
  glycan array binding signal (z-score): 1.82
[24]
  glycan array binding signal (z-score): 4.15
[25]
  glycan array binding signal (z-score): -0.666
[26]
  glycan array binding signal (z-score): 0.49
Neu5Ac(a2-6)Gal(b1-4)Glc
  glycan array binding signal (z-score): 0.086
[27]
  glycan array binding signal (z-score): 1.47
[28]
  glycan array binding signal (z-score): -0.392
Neu5Ac(a2-6)GalNAc
  glycan array binding signal (z-score): -0.757
[29]
  glycan array binding signal (z-score): 0.077
[30]
  glycan array binding signal (z-score): 0.013
